# Compound activity (PubChem BioAssay)
# In the library only some 8.1% were active in any assay of this set; here they are far more common.
# NOMO-1 viab: STK33 inhibitor candidate reducing NOMO-1 cell viability | NOMO-1 AML viability, CellTiter-Glo luminescence, 72 h | inhibition, % (concentration not given with the values) | 37,000 tested, 7.5% active; in the data active = inhibition above about 80%
# PD-1 reverse act: activators reversing PD-1 mediated T-cell inhibition | activation, % (concentration not given with the values) | primary human CD4 T cells, PD-L1 beads, CellTiter-Glo 96 h | AID 2316 | 29,000 tested, under 10 active; call rule not given here;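 also: 0% = median vehicle wells and 100% = positive control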
# Shh pathway inh: blocks Sonic Hedgehog signaling; Shh-LIGHT2 Gli-luciferase reporter, 30 h; 22,000 tested, 2.1% active; AID 2313; inhibition, % (concentration not given with the values);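 active = mean inhibition across valid replicates above about 65%, limit read from the data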;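 also: pathway switched on by Shh-conditioned medium diluted 1 in 25 in low serum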
# MITF inhib: inhibitors of MITF. TRPM1 promoter luciferase, luminescence, 24 h. inhibition, % (no concentration beside the values). 37,000 tested, 0.28% active; in the data active = inhibition above about 85%;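 also: human melanocyte line stably carrying TRPM1 promoter luciferase reporter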
# * marks the source's active call; other numbers are inactive results; x = no result given.
SMILES,NOMO-1 viab,PD-1 reverse act,Shh pathway inh,MITF inhib
CSc1cccc(NC(=O)C(C)NS(=O)(=O)c2ccccc2)c1 (stereo unspecified),39.2,-0.7,x,0.8
O=C(COc1ccc(Cl)cc1)Nc1cccc(-c2nc3ncccc3o2)c1,47.4,x,x,-33.0
C[C@H]1CN([C@@H](C)CO)C(=O)Cc2cc(NC(=O)Nc3ccccc3)ccc2O[C@@H]1CN(C)Cc1ccc(C(F)(F)F)cc1,54.2,0.7,-24.8,-12.8
COc1ccc(S(=O)(=O)Nc2cccc3c2O[C@@H](CN(C)Cc2ccc(C(=O)Nc4ccccc4N)cc2)[C@@H](C)CN([C@@H](C)CO)C3=O)cc1,112.2*,-1.9,x,15.3
C[C@H](CO)N1C[C@H](C)[C@@H](CN(C)Cc2ccc(Oc3ccccc3)cc2)Oc2ccc(NC(=O)Nc3ccc4c(c3)OCO4)cc2C1=O,32.0,-0.1,x,-7.5
Cc1ccc(S(=O)(=O)Nc2ccc3c(c2)C(=O)N([C@@H](C)CO)C[C@@H](C)[C@H](CN(C)Cc2ccc(Cl)c(Cl)c2)O3)cc1,88.7*,0.7,x,5.7
COc1ccc(NC(=O)CSc2cc(C)c3cccc(C)c3n2)cc1,105.2*,-6.1,x,35.6
C[C@@H]1CN([C@@H](C)CO)C(=O)c2cc(NC(=O)Nc3ccc4c(c3)OCO4)ccc2O[C@@H]1CN(C)S(=O)(=O)c1ccc(F)cc1,29.9,1.0,23.2,-3.0
O=C1C[C@@H](c2ccc(O)c(O)c2)Oc2cc(O[C@@H]3O[C@H](CO)[C@@H](O)[C@H](O)[C@H]3O)cc(O)c21,x,x,-24.2,x
COc1ccc(NC(=O)Nc2cccc3c2O[C@@H](CN(C)Cc2ccc(C(F)(F)F)cc2)[C@H](C)CN([C@@H](C)CO)C3=O)cc1,98.2*,-4.4,20.1,36.9
Cc1cc(=O)[nH]c(SCC(=O)c2cc(C(C)(C)C)c(O)c(C(C)(C)C)c2)n1,16.5,x,x,29.3
C[C@@H]1CCCCO[C@@H](CN(C)S(=O)(=O)c2ccccc2)[C@@H](C)CN([C@H](C)CO)C(=O)c2cc(NC(=O)CCCN(C)C)ccc2O1,7.6,x,-29.2,0.5
C[C@H](CO)N1C[C@H](C)[C@H](CN(C)Cc2ccc(C(=O)Nc3ccccc3N)cc2)Oc2c(NS(=O)(=O)c3cccs3)cccc2C1=O,87.8*,0.7,x,6.2
CCOC(=O)c1oc2ccc(C=NC(C)(C)C)c(Cl)c2c1C,39.9,0.3,-66.0,-57.5
C[C@H](CO)N1C[C@H](C)[C@H](CN(C)Cc2ccc(C(F)(F)F)cc2)Oc2ccc(NC(=O)Nc3ccc(F)cc3)cc2CC1=O,113.2*,-3.2,-14.4,17.5
C[C@@H]1CN([C@@H](C)CO)C(=O)c2cc(NC(=O)Nc3cccc4ccccc34)ccc2O[C@@H]1CN(C)Cc1ccc(Cl)c(Cl)c1,93.3*,-3.6,x,26.6
O=C(Nc1ccc(OCc2nc3ccccc3s2)cc1)c1cccc(I)c1,105.5*,x,x,-7.1
C[C@@H]1CN([C@H](C)CO)C(=O)c2cccc(NS(=O)(=O)c3ccccc3)c2O[C@H]1CN(C)Cc1ccc(C(=O)Nc2ccccc2N)cc1,58.2,0.6,x,-20.3
COc1ccc(CN(C)C[C@H]2Oc3c(NC(=O)Nc4ccc(C(F)(F)F)cc4)cccc3C(=O)N([C@@H](C)CO)C[C@H]2C)cc1,49.9,x,-29.7,-2.6
COc1ccc(CN(C)C[C@@H]2Oc3c(NC(=O)Nc4ccc(C(F)(F)F)cc4)cccc3C(=O)N([C@@H](C)CO)C[C@@H]2C)cc1,11.0,x,-22.7,-8.8
CC(C(=O)Nc1cccc([N+](=O)[O-])c1)N1C(=O)C2C3C=CC(C4CC34)C2C1=O (stereo unspecified),13.6,-0.5,x,-4.2
COc1ccc(-c2nnc(SCC(N)=O)n2-c2ccc(Cl)cc2)cc1,14.2,0.3,x,-20.7
Cc1ccc(S(=O)(=O)Nc2ccc3c(c2)C(=O)N([C@H](C)CO)C[C@@H](C)[C@H](CN(C)Cc2ccc(Cl)c(Cl)c2)O3)cc1,103.9*,0.4,x,19.1
COc1ccc(S(=O)(=O)N(C)C[C@@H]2Oc3c(cccc3N(C)C)C(=O)N([C@@H](C)CO)C[C@@H]2C)cc1,13.4,0.0,x,-14.9
CC1CCC(C(C)C)C(NC(=O)c2cccc3ccccc23)C1 (stereo unspecified),81.8*,0.6,5.7,-8.0
C[C@@H]1CN([C@@H](C)CO)C(=O)c2cc(NS(=O)(=O)c3cccs3)ccc2O[C@H]1CN(C)S(=O)(=O)c1ccccc1,7.2,1.7,30.3,-2.1
